Measured values reported in the supplement of paper PMC10849652.
The full data set covers some 7,900 targets. This sample favours those with a hit. About 0.6% of all pairs of compound and target were hits. A number with no mark means an inactive call.

compound: O=C1NC(=O)C(c2cnc3ccccn23)=C1c1cn2c3c(cc(F)cc13)CN(C(=O)N1CCCCC1)CC2; assay: log2 fold change, soluble protein after heating vs DMSO (PISA); higher = thermal stabilisation; K562 cells, 10 uM, 30 min; active = over 0.2 and 3.5 SD of the protein, either way, in both replicates (recomputed)
Outline: (§1)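 K562 cells at 2×10^6 cells/mL were treated with 10 μM compound for 30 min. Aliquots were heated for 3 min across 48°C-58°C, pooled, and extracted in PBS with 0.5% NP-40 at 4°C; soluble protein was the supernatant after 21,000xg for 90 min. Soluble protein was quantified by TMTpro 16plex LC-MS/MS with channel sums equalised, and reported as log2 fold change in thermal stability against DMSO controls, with values from duplicates.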

Sequence of UniProt Q10713 (Q10713 whole entry, looked up): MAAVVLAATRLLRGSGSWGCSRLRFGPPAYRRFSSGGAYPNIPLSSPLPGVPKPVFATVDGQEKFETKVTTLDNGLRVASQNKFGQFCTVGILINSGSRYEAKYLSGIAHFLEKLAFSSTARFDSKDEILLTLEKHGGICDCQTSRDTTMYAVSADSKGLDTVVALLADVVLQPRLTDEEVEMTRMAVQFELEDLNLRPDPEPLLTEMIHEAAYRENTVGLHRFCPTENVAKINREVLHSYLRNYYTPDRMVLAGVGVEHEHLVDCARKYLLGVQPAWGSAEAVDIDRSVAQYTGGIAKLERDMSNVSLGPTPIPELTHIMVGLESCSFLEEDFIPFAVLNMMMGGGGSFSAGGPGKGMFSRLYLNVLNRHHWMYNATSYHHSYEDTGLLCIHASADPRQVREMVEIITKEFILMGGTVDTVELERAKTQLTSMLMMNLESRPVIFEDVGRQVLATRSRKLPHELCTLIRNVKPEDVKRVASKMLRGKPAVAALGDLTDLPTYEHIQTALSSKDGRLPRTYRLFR
Sequence of UniProt Q6L8Q7 (Q6L8Q7 whole entry, looked up): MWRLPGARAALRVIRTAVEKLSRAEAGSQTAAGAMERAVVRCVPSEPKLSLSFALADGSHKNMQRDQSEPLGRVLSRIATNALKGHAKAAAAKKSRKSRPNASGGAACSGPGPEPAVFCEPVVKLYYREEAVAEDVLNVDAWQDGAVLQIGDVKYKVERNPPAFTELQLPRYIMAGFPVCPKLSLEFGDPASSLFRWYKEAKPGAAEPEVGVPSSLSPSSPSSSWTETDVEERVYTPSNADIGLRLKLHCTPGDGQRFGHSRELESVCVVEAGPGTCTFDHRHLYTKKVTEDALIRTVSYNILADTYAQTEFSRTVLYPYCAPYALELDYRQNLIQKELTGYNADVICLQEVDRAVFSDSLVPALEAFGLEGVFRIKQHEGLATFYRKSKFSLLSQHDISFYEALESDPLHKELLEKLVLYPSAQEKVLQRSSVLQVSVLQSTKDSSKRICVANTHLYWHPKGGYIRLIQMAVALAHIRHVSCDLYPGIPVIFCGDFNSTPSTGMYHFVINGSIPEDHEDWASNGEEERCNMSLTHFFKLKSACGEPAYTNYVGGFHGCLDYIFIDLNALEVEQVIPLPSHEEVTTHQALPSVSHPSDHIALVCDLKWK
Sequence of UniProt Q99541 (Q99541 whole entry, looked up): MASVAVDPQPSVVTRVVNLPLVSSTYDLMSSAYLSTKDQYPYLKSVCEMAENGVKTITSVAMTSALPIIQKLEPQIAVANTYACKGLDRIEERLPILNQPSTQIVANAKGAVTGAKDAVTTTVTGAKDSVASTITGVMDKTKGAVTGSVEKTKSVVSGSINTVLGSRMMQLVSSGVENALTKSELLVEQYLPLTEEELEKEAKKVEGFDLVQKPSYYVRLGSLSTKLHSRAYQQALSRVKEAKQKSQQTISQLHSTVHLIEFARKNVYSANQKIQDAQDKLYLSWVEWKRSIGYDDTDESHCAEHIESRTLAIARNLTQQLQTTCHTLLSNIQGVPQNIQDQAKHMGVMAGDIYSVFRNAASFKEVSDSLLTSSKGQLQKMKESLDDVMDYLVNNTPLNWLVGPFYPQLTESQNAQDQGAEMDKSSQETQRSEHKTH
Sequence of UniProt Q2TAL8 (Q2TAL8 whole entry, looked up): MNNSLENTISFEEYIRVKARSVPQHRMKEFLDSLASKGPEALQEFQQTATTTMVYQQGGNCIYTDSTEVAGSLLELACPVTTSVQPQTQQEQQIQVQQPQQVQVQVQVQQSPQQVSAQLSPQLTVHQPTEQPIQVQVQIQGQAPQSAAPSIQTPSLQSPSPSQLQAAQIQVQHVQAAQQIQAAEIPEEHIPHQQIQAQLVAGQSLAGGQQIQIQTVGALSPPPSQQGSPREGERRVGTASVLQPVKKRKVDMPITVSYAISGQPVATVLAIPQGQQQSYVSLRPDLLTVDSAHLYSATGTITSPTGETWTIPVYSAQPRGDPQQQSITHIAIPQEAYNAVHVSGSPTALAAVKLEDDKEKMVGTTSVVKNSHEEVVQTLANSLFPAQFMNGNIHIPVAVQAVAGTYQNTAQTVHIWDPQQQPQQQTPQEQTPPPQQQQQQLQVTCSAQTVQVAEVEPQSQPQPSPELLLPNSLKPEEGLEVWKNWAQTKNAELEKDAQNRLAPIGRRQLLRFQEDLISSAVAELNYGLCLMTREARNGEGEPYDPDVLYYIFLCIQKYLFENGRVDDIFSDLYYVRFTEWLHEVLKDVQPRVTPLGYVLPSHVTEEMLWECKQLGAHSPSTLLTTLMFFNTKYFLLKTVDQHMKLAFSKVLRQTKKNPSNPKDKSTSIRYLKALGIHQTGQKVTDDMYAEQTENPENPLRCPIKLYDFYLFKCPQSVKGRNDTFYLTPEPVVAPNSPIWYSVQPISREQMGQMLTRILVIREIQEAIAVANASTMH
Sequence of UniProt Q7Z3K3 (Q7Z3K3 whole entry, looked up): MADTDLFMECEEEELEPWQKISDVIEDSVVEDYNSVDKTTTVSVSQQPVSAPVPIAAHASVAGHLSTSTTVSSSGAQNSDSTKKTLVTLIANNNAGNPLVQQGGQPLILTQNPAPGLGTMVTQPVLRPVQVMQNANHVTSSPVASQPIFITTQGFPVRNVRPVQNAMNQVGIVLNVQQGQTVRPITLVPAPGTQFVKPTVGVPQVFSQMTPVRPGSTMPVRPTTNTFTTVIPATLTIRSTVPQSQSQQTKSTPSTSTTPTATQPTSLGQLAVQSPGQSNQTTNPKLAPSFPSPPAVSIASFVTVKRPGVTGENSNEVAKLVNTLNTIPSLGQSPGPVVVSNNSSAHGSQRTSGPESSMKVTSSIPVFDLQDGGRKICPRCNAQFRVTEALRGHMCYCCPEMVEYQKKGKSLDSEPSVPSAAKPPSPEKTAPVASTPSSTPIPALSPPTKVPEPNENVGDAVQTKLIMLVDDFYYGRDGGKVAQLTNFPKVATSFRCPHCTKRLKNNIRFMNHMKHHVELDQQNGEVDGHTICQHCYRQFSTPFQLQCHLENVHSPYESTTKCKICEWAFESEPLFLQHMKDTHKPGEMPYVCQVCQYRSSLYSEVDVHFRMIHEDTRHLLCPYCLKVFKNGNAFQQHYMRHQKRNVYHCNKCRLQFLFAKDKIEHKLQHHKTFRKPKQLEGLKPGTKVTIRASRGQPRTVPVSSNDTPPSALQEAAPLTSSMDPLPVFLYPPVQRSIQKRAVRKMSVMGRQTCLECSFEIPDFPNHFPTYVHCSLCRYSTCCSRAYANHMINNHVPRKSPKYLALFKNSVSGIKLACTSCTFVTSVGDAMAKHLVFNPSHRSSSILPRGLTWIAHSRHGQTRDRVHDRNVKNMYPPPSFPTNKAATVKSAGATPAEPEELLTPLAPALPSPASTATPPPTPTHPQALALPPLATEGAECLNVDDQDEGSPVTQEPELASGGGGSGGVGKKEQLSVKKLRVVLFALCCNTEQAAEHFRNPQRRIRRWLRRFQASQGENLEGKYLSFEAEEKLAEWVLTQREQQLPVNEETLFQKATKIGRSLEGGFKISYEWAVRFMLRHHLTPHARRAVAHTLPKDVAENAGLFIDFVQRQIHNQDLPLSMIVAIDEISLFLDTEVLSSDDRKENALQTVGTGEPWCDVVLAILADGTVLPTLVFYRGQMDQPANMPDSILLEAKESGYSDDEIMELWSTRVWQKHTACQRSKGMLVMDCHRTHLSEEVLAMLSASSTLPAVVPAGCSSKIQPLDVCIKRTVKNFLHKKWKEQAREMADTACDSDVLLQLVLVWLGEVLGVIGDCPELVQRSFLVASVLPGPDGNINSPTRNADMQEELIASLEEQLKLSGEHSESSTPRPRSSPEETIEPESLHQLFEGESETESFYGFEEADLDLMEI
Sequence of UniProt P62191 (P62191 whole entry, looked up): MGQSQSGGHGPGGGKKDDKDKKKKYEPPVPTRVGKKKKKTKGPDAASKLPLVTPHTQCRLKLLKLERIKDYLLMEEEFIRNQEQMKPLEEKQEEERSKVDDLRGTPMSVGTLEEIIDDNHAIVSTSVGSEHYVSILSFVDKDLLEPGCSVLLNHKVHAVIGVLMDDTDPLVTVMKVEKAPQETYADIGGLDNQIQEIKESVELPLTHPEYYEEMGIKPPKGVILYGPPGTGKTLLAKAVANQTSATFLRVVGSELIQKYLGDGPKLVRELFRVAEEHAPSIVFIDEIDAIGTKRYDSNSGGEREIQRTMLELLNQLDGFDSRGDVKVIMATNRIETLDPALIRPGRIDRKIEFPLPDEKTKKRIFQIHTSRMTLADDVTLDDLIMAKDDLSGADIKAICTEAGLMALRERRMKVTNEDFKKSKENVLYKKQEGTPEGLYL
Sequence of UniProt P43686 (P43686 whole entry, looked up): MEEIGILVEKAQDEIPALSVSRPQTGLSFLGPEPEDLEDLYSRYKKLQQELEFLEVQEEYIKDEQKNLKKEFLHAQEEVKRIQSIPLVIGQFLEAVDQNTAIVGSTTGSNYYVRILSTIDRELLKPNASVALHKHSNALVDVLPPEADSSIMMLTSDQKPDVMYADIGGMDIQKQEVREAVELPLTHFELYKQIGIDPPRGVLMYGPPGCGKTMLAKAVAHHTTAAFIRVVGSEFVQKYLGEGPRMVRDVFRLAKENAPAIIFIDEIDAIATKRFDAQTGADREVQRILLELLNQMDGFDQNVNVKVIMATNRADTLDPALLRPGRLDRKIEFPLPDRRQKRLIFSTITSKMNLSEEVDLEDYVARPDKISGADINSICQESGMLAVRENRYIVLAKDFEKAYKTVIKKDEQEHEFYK
Sequence of UniProt P49642 (P49642 whole entry, looked up): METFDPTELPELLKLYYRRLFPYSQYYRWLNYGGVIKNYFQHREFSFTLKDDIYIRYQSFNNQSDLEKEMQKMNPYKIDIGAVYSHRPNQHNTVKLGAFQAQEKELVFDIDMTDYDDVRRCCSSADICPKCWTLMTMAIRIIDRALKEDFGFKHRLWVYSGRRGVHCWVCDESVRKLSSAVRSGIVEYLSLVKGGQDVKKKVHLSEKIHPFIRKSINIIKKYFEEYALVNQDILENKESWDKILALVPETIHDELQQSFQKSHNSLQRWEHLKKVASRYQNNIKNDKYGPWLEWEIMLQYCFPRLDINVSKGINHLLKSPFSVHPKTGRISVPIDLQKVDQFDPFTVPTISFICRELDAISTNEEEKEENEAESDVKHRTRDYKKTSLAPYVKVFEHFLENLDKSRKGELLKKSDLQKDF

Row | Target | log2 fold change
1 | PDE12 (UniProt Q6L8Q7) | -0.089
2 | POGZ (UniProt Q7Z3K3) | -0.114
3 | PLIN2 (UniProt Q99541) | -0.046
4 | PSMC4 (UniProt P43686) | 0.043
5 | QRICH1 (UniProt Q2TAL8) | -0.276
6 | PSMC1 (UniProt P62191) | 0.026
7 | PMPCA (UniProt Q10713) | 0.01
8 | PRIM1 (UniProt P49642) | 0.023
9 | PRKACB isoform 2 (UniProt P22694) | -0.119
10 | PTK2B (UniProt Q14289) | 0.072

compound: c1cc(OCCN2CCCCC2)cc(-c2n[nH]c3ccc(-c4nnc[nH]4)cc23)c1; assay: as above
Outline: as §1

Row | Target | log2 fold change
11 | PRKCA (UniProt P17252) | -0.091
12 | POLR2C (UniProt P19387) | -0.195
13 | PHKA2 (UniProt P46019) | 0.065
14 | POLR2M (UniProt Q6EEV4) | -0.009
15 | PGGHG (UniProt Q32M88) | 0.058
16 | PTPMT1 (UniProt Q8WUK0) | -0.082
17 | PEX11B (UniProt O96011) | 0.024
18 | PDIK1L (UniProt Q8N165) | -0.162
19 | PCYT1B (UniProt Q9Y5K3) | -0.025
20 | PTP4A2 (UniProt Q12974) | -0.045
21 | PEF1 (UniProt Q9UBV8) | -0.02
22 | PHKA1 (UniProt P46020) | -0.068
23 | PISD (UniProt Q9UG56) | -0.006
24 | PNPLA4 (UniProt P41247) | -0.071
25 | PSMD7 (UniProt P51665) | -0.089
26 | PNN (UniProt Q9H307) | -0.446 (active)
27 | PPP2R5C isoform 4 (UniProt Q13362) | 0.058
28 | PIP4P1 isoform 2 (UniProt Q86T03) | -0.031
29 | QKI (UniProt Q96PU8) | 0.064
30 | PI4K2B (UniProt Q8TCG2) | 0.111
31 | PDE12 (UniProt Q6L8Q7) | 0.047
32 | POGZ (UniProt Q7Z3K3) | -0.483 (active)
33 | PLIN2 (UniProt Q99541) | -0.044
34 | PSMC4 (UniProt P43686) | -0.051
35 | QRICH1 (UniProt Q2TAL8) | 0.027
36 | PSMC1 (UniProt P62191) | -0.047
37 | PMPCA (UniProt Q10713) | 0.015
38 | PRIM1 (UniProt P49642) | -0.037
39 | PRKACB isoform 2 (UniProt P22694) | -0.065
